Measured values reported in PubChem BioAssay (EPA / NIEHS).
Active and inactive are the calls of the source. Rule for the calls: active = hit-call score of the fitted dose curve at least 0.9, where 1 is the maximum; inactive = score below 0.9.

Key:
[1] = read-out: Human Leukocyte Antigen - DR isotype (HLADR), HLA-DRA (gene 3122); assay: BSK_CASM3C_HLADR: BioMAP Diversity Plus: CASM3C Assay for Human Leukocyte Antigen - DR isotype (HLADR) Biomarker Activity (AID 2283043); conditions: primary human coronary artery smooth muscle cells; actives raise or lower the signal;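 note: cell-surface HLA-DR protein level quantified by ELISA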
[2] = read-out: Macrophage colony-stimulating factor (MCSF), CSF1 (gene 1435); assay: BSK_CASM3C_MCSF: BioMAP Diversity Plus: CASM3C Assay for Macrophage colony-stimulating factor (MCSF) Biomarker Activity (AID 2283044); conditions: primary human coronary artery smooth muscle cells; actives raise or lower the signal;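 note: M-CSF protein amount quantified by ELISA after 24 h exposure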
[3] = read-out: Low-density lipoprotein receptor (LDLR), LDLR (gene 3949); assay: BSK_CASM3C_LDLR: BioMAP Diversity Plus: CASM3C Assay for Low-density lipoprotein receptor (LDLR) Biomarker Activity (AID 2283045); conditions: primary human coronary artery smooth muscle cells; actives raise or lower the signal;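 note: LDLR protein level on the cell surface quantified by ELISA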
[4] = read-out: Monocyte Chemoattractant Protein-1 (MCP1), CCL2 (gene 6347); assay: BSK_CASM3C_MCP1: BioMAP Diversity Plus: CASM3C Assay for Monocyte Chemoattractant Protein-1 (MCP1) Biomarker Activity (AID 2283046); conditions: primary human coronary artery smooth muscle cells; actives raise or lower the signal;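 note: MCP-1 level quantified by ELISA 24 h after dosing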
[5] = BSK_CASM3C_Proliferation: Cell Proliferation Assessment in the BioMAP Diversity Plus: CASM3C Assay (AID 2283047); conditions: primary human coronary artery smooth muscle cells;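 note: sulforhodamine B total protein stain as relative cell number at 560 nm; sub-confluent cells exposed 48 h before staining; fitted both ways against DMSO so gain or loss of cell number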
[6] = read-out: Monokine induced gamma interferon (MIG), CXCL9 (gene 4283); assay: BSK_CASM3C_MIG: BioMAP Diversity Plus: CASM3C Assay for Monokine induced gamma interferon (MIG) Biomarker Activity (AID 2283048); conditions: primary human coronary artery smooth muscle cells; actives raise or lower the signal;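 note: MIG protein level measured by ELISA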
[7] = read-out: serum amyloid A (SAA), SAA1 (gene 6288); assay: BSK_CASM3C_SAA: BioMAP Diversity Plus: CASM3C Assay for serum amyloid A (SAA) Biomarker Activity (AID 2283049); conditions: primary human coronary artery smooth muscle cells; actives raise or lower the signal;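 note: SAA protein level quantified by ELISA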
[8] = BSK_CASM3C_SRB: Viability Assessment in the BioMAP Diversity Plus: CASM3C Assay (AID 2283050); conditions: primary human coronary artery smooth muscle cells;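 note: cells exposed to compound for 24 h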
[9] = read-out: Thrombomodulin, THBD (gene 7056); assay: BSK_CASM3C_Thrombomodulin: BioMAP Diversity Plus: CASM3C Assay for Thrombomodulin Biomarker Activity (AID 2283051); conditions: primary human coronary artery smooth muscle cells; actives raise or lower the signal;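 note: thrombomodulin protein level measured by ELISA 24 h after dosing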
[10] = read-out: Tissue Factor, F3 (gene 2152); assay: BSK_CASM3C_TissueFactor: BioMAP Diversity Plus: CASM3C Assay for Tissue Factor Biomarker Activity (AID 2283052); conditions: primary human coronary artery smooth muscle cells; actives raise or lower the signal;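 note: cell surface tissue factor protein level read by ELISA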
[11] = read-out: Interferon-gamma inducible Protein 10 (IP10), CXCL10 (gene 3627); assay: BSK_hDFCGF_IP10: BioMAP Diversity Plus: hDFCGF Assay for Interferon-gamma inducible Protein 10 (IP10) Biomarker Activity (AID 2283053); conditions: primary human foreskin fibroblasts; actives raise or lower the signal
How it was run: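 Primary human foreskin fibroblasts exposed to chemicals for 24 h. IP-10 measured by ELISA; changes fitted bidirectionally against DMSO baseline.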

[12] = read-out: Urokinase-type plasminogen activator receptor (uPAR), PLAUR (gene 5329); assay: BSK_CASM3C_uPAR: BioMAP Diversity Plus: CASM3C Assay for Urokinase-type plasminogen activator receptor (uPAR) Biomarker Activity (AID 2283054); conditions: primary human coronary artery smooth muscle cells; actives raise or lower the signal;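 note: cell-surface uPAR protein level quantified by ELISA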
[13] = read-out: Vascular cell adhesion molecule 1 (VCAM1), VCAM1 (gene 7412); assay: BSK_CASM3C_VCAM1: BioMAP Diversity Plus: CASM3C Assay for Vascular cell adhesion molecule 1 (VCAM1) Biomarker Activity (AID 2283055); conditions: primary human coronary artery smooth muscle cells; actives raise or lower the signal;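 note: VCAM-1 protein level quantified by ELISA on the cells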
[14] = read-out: Collagen III, COL3A1 (gene 1281); assay: BSK_hDFCGF_CollagenIII: BioMAP Diversity Plus: hDFCGF Assay for Collagen III Biomarker Activity (AID 2283056); conditions: primary human foreskin fibroblasts; actives raise or lower the signal
How it was run: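 Human foreskin fibroblast primary cultures sampled 24 h after dosing; Collagen III quantified by ELISA. Signal fitted bidirectionally against DMSO baseline.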

[15] = read-out: Epidermal growth factor receptor (EGFR), EGFR (gene 1956); assay: BSK_hDFCGF_EGFR: BioMAP Diversity Plus: hDFCGF Assay for Epidermal growth factor receptor (EGFR) Biomarker Activity (AID 2283057); conditions: primary human foreskin fibroblasts; actives raise or lower the signal
How it was run: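 Primary human foreskin fibroblasts (hDFCGF system), sampled 24 h after dosing; EGFR quantified by ELISA. Bidirectional fit relative to DMSO baseline; SRB total-protein staining in parallel cultures for cytotoxicity.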

[16] = read-out: Interleukin-8 (IL8), CXCL8 (gene 3576); assay: BSK_hDFCGF_IL8: BioMAP Diversity Plus: hDFCGF Assay for Interleukin-8 (IL8) Biomarker Activity (AID 2283058); conditions: primary human foreskin fibroblasts; actives raise or lower the signal
How it was run: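 Primary human foreskin fibroblasts (hDFCGF system) dosed with chemical; IL-8 measured by ELISA 24 hours later. Bidirectional curve fitting relative to DMSO baseline; cytotoxicity tracked in parallel cultures by SRB total protein staining.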

[17] = BSK_hDFCGF_Proliferation: Cell Proliferation Assessment in the BioMAP Diversity Plus: hDFCGF Assay (AID 2283059); conditions: primary human foreskin fibroblasts;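 note: curves fitted for both rise and fall of signal versus DMSO baseline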
How it was run: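 Steps: dose primary human dermal fibroblasts (foreskin); […] fix in 10% TCA; stain with 0.1% SRB; read 560 nm; fit gain or loss of signal against DMSO.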

[18] = read-out: Macrophage colony-stimulating factor (MCSF), CSF1 (gene 1435); assay: BSK_hDFCGF_MCSF: BioMAP Diversity Plus: hDFCGF Assay for Macrophage colony-stimulating factor (MCSF) Biomarker Activity (AID 2283060); conditions: primary human foreskin fibroblasts; actives raise or lower the signal
How it was run: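 Human foreskin fibroblast primary cultures; M-CSF measured by ELISA 24 hours after chemical dosing. Bidirectional fitting relative to DMSO, with overt cytotoxicity tracked by parallel SRB total-protein staining (0.1% SRB, 10% TCA fixation, 560 nm).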

[19] = BSK_hDFCGF_SRB: Viability Assessment in the BioMAP Diversity Plus: hDFCGF Assay (AID 2283061); conditions: primary human foreskin fibroblasts;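 note: cells exposed to compound for 24 h before the read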
How it was run: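 Human foreskin fibroblasts in 96-well plates were treated 24 h. Total protein was measured by 0.1% SRB staining after 10% TCA fixation, read at 560 nm. Data were fitted bidirectionally against DMSO.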

[20] = read-out: TIMP metallopeptidase inhibitor 1 (TIMP1), TIMP1 (gene 7076); assay: BSK_hDFCGF_TIMP1: BioMAP Diversity Plus: hDFCGF Assay for TIMP metallopeptidase inhibitor 1 (TIMP1) Biomarker Activity (AID 2283062); conditions: primary human foreskin fibroblasts; actives raise or lower the signal
How it was run: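 Human foreskin fibroblast primary cultures dosed for 24 h; secreted/surface TIMP-1 quantified by ELISA. Bidirectional curve fitting against DMSO baseline; cytotoxicity tracked in parallel cultures by SRB total-protein staining.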

Measured: AC50

CC(C)=CCC/C(C)=C/CO
inactive: [1] | [2] | [3] | [4] | [5] | [6] | [7] | [8] | [9] | [10] | [11] | [12] | [13] | [14] | [15] | [16] | [17] | [18] | [19] | [20]

O=c1n(CC2CO2)c(=O)n(CC2CO2)c(=O)n1CC1CO1 (stereo not drawn)
active: [1] 15.3 µM | [5] 1.85 µM | [13] 18.6 µM | [14] 6.71 µM | [15] 30.7 µM | [17] 4.36 µM | [18] 20 µM
inactive: [2] | [3] | [4] | [6] | [7] | [8] | [9] | [10] | [11] | [12] | [16] | [19]

O=C(O)c1cc(N=Nc2ccc(S(=O)(=O)Nc3ccccn3)cc2)ccc1O
inactive: [1] | [2] | [3] | [4] | [6] | [7] | [8] | [9] | [10] | [11] | [12] | [13] | [14] | [15] | [16] | [17] | [18] | [19] | [20]
active: [5] 14.5 µM

COc1ccc(-n2nc(C(F)F)cc2-c2ccc(S(C)=O)cc2)cc1 (stereo not drawn)
inactive: [1] | [2] | [3] | [4] | [5] | [6] | [7] | [8] | [9] | [10] | [11] | [12] | [13] | [14] | [15] | [16] | [17] | [18] | [19] | [20]

O=C(CCCCCCCCc1cccnc1)N1CCC(C=C(c2ccccc2)c2ccccc2)CC1
inactive: [9] | [10] | [15]
active: [1] 35 µM | [2] 38 µM | [3] 34.3 µM | [4] 38.2 µM | [5] 35.4 µM | [6] 38.3 µM | [7] 37.5 µM | [8] 39.1 µM | [11] 9 µM | [12] 39.2 µM | [13] 37.9 µM | [14] 4.91 µM | [16] 10.7 µM | [17] 5.65 µM | [18] 7.88 µM | [19] 7.83 µM | [20] 7.71 µM

CC(=O)OCCC(C)C
inactive: [1] | [2] | [3] | [4] | [5] | [6] | [7] | [8] | [9] | [10] | [11] | [12] | [13] | [14] | [15] | [16] | [17] | [18] | [19]

CCC(C)(C)C(=O)O[C@H]1C[C@@H](C)C=C2C=C[C@H](C)[C@H](CC[C@@H]3C[C@@H](O)CC(=O)O3)[C@H]21
inactive: [6] | [7] | [15]
active: [1] 20 µM | [2] 20 µM | [3] 20 µM | [4] 32.3 µM | [5] 2.18 µM | [8] 18.3 µM | [9] 0.336 µM | [10] 3.97 µM | [11] 31.4 µM | [12] 29.2 µM | [13] 29.8 µM | [14] 33.3 µM | [16] 29.5 µM | [17] 13.9 µM | [18] 26.3 µM | [19] 25.8 µM | [20] 34.2 µM

CCCCCCCCCCCCCCCO
inactive: [1] | [2] | [4] | [6] | [7] | [8] | [9] | [10] | [11] | [12] | [13] | [14] | [15] | [16] | [18] | [19] | [20]
active: [3] 31.9 µM | [5] 20 µM | [17] 20 µM

NC(=O)NO
inactive: [1] | [2] | [3] | [4] | [5] | [6] | [7] | [8] | [9] | [10] | [11] | [12] | [13] | [14] | [15] | [16] | [17] | [18] | [19] | [20]
